In the assay the target is Beta-2 adrenergic receptor (Homo sapiens) (UniProt P07550). Put plainly: Adrenergic beta2 receptor (ADRB2) small molecule agonists, cell-based qHTS assay (AID 1963593). Summed up:
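CHO cells stably over-expressing ADRB2 were plated overnight at 37C, then dosed with compounds plus a stimulation mix containing 100uM IBMX and 25uM Ro-20-1724 for 0.5hr at room temperature. cAMP was measured by HTRF competition, 1hr.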

Results filed as inconclusive are left out. Entries that show only a call come without a potency. Calls of active or inactive are those of the source. Calls follow the shape of the full dose curve.
Potency is read from the fitted curve at half-maximal effect.

Chain of Beta-2 adrenergic receptor (Homo sapiens) (P07550 whole entry, looked up): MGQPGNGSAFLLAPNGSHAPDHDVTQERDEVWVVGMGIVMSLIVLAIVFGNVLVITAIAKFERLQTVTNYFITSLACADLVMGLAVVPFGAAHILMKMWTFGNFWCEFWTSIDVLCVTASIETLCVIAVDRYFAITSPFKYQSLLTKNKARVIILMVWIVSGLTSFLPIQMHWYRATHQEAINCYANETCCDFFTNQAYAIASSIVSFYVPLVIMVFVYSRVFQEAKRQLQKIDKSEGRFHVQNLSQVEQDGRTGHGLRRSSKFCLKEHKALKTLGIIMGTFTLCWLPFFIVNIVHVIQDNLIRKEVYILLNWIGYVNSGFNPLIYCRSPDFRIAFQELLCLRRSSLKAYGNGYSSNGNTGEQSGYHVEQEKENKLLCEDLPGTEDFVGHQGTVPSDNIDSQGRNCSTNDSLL

On to `C[C@H]1CC[C@@H]2[C@@H](C)[C@H]3[C@H](C[C@H]4[C@@H]5CC=C6CC(O[C@@H]7O[C@H](CO)[C@H](O)[C@H](O[C@@H]8O[C@H](CO)[C@@H](O)[C@H](O)[C@H]8O)[C@H]7O[C@H]7O[C@@H](C)[C@H](O)[C@@H](O)[C@H]7O)CC[C@]6(C)[C@H]5CC[C@]34C)N2C1` (stereo partly specified), for which the Potency result is “inactive”. For the molecule `COP(=S)(OC)Oc1nc(Cl)c(Cl)cc1Cl`, the Potency entry is “inactive”. The entry for `ClCCCCCCCl` is “inactive”; for `[Cl-].[Cl-].[Cl-].[Yb+3]` it is “inactive”. In the case of `CCCCn1cc[n+](C)c1.[Cl][Fe-]([Cl])([Cl])[Cl]`, the Potency result is “inactive”.

With `CC(=O)Nc1ccc2c(c1)Cc1ccccc1-2`, the Potency result is “inactive”. Regarding `Cc1cc(C)c(C2=C(OC(=O)CC(C)(C)C)C3(CCCC3)OC2=O)c(C)c1`, the Potency result was “inactive”.

Turning to `CC(=O)[O-].CC(=O)[O-].[Co+2]`, the Potency result was “inactive”.

For the molecule `CCCSP(=S)(OCC)Oc1ccc(SC)cc1` (stereo unspecified), the Potency entry is “inactive”. As for `COP(=S)(OC)Oc1cc(Cl)c(Br)cc1Cl`, the Potency result is “inactive”. Take `C[C@@H](N)[C@@H](O)c1ccccc1`: the Potency result is “inactive”. For `CCOP(=O)(OCC)O/C(=C/Cl)c1ccc(Cl)cc1Cl`, the Potency result was “inactive”.

`C=CCN1CC[C@]23c4c5ccc(O)c4O[C@H]2C(=O)CC[C@@]3(O)[C@H]1C5`: the Potency result is “inactive”. Turning to `C=CC(=O)OCCCCO`, the Potency entry is “inactive”.

For the molecule `CCOP(=S)(OCC)SCCl`, the Potency entry was “inactive”. The entry for `CC(=O)[O-].CC(=O)[O-].O.O.[Cd+2]` is “inactive”; for `O=C1OC(CCN2CCCCC2)OC1(c1ccccc1)c1ccccc1` (stereo unspecified) it is “inactive”; for `Oc1c(Cl)cccc1Cl` it is “inactive”.

On to `ClC1=C(Cl)[C@]2(Cl)[C@@H]3[C@@H]4C[C@@H]([C@H]5O[C@@H]45)[C@@H]3[C@@]1(Cl)C2(Cl)Cl`, for which the Potency is 10.9 µM (active). On to `CCOP(=S)(OCC)Oc1ccc(S(C)=O)cc1` (stereo unspecified), for which the Potency entry is “inactive”. `CCCOc1nn(C(=O)NS(=O)(=O)c2ccccc2C(=O)OC)c(=O)n1C`: the Potency result is “inactive”. On to `CCC1(c2cccc(O)c2)CCCCN(C)C1` (stereo unspecified), for which the Potency result is “inactive”. Take `CC[C@H]1C[C@H]2[C@@H]3CCC4=CC(=O)CC[C@@H]4[C@H]3CC[C@]2(C)[C@H]1O`: the Potency result was “inactive”. In the case of `CC(=O)CN(CC(C)=O)N=O`, the Potency result is “inactive”. Turning to `CCCCc1ccc(O)cc1`, the Potency result was “inactive”. For the molecule `O=C(N[C@H](c1ccccc1)[C@@H]1CN2CCC1CC2)c1c(Cl)ccc(C(F)(F)F)c1Cl`, the Potency entry was “inactive”. The entry for `CCCN(CCCl)c1c([N+](=O)[O-])cc(C(F)(F)F)cc1[N+](=O)[O-]` is “inactive”. Regarding `CCC(C)(c1ccc(O)cc1)c1ccc(O)cc1`, the Potency result was “inactive”. Regarding `CCCCCCCCCC(=O)O[C@H]1CC[C@H]2[C@@H]3CCC4=CC(=O)CC[C@@H]4[C@H]3CC[C@]12C`, the Potency entry was “inactive”.

With `Cc1c(COC(=O)[C@@H]2[C@H](/C=C(\Cl)C(F)(F)F)C2(C)C)cccc1-c1ccccc1`, the Potency result was “inactive”. `O=[N+]([O-])c1ccc(Oc2ccc(C(F)(F)F)cc2[N+](=O)[O-])cc1`: the Potency entry is “inactive”. Regarding `ClC1=C(Cl)C2(Cl)C(CBr)CC1(Cl)C2(Cl)Cl` (stereo unspecified), the Potency entry was “inactive”. `COCC(C)N(C(=O)CCl)c1c(C)csc1C` (stereo unspecified): the Potency result was “inactive”. For the molecule `Brc1ccc(Oc2ccc(Br)cc2Br)c(Br)c1`, the Potency entry is “inactive”. In the case of `C=CC(=O)OCC(COC(=O)C=C)(COC(=O)C=C)COC(=O)C=C`, the Potency is 24.3 µM (active). `O=C(Nc1ccccc1)Nc1ccnc(Cl)c1`: the Potency result is “inactive”.

(Values after PubChem BioAssay (Tox21).)
